Bioassay records deposited in PubChem by National Center for Advancing Translational Sciences (NCATS).
Sampled rows, rich in hits. Any-hit rate of the full collection: about 7.4%.
SMN2 splice enh: qHTS Assay for Enhancers of SMN2 Splice Variant Expression; Potency, µM (top dose mostly 46.1 µM), inactives show at the top dose activity change, positive = activation, usual class: activators; hit rate 2.8% among 210,000; HEK293 SMN2-luciferase splicing reporter, luminescence, 30-36 h; AID 1458, 2008; further: % of control where 0% means no effect; nearly all actives have a fitted effect of over 55% in size
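qHTS luciferase splicing reporter: luminescence rises when SMN2 exon 7 is included in transfected HEK293 cells. Compound exposure lasted 30-36 h at 37C, with 4.5 mM final sodium butyrate as control, followed by a ONE-Glo read.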
FLuc counter: qHTS profiling assay for firefly luciferase inhibitor/activator using purifed enzyme and Km concentrations of substrates (counterscreen for miR-21 project). Luciferin 4-monooxygenase (Photinus pyralis), P08659. purified FLuc, Km substrates, luminescence inhibition. Potency, µM (doses to about 57.5 µM), inactives show at the top dose activity change, negative = inhibition, most hits filed as inhibitors. hit rate 6.9% among 360,000. AID 588342, 2011;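 further: plate controls were vehicle for no effect and reference inhibitor for full effect; nearly all actives have a fitted effect of over 55% in size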
Target sequence (P08659 whole entry, looked up): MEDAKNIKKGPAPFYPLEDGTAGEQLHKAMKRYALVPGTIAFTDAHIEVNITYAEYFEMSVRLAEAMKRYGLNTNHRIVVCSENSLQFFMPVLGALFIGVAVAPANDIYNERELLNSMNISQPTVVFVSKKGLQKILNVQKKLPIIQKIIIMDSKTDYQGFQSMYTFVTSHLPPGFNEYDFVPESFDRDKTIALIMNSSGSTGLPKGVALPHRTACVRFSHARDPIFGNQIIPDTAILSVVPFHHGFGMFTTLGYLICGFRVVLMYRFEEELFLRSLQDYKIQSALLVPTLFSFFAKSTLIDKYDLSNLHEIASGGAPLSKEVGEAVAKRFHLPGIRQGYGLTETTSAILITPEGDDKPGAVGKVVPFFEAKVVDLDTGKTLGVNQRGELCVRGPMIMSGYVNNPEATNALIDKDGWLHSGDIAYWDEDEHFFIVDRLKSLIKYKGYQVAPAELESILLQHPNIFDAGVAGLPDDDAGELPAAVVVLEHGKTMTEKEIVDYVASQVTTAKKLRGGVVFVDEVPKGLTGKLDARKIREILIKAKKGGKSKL
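Purified P. pyralis luciferase, 10 nM final, with Km-level 10 uM D-luciferin and 10 uM ATP in 50 mM Tris acetate pH 7.5, 10 mM Mg acetate, 0.01% Tween-20, 0.05% BSA; 6-point qHTS titration about 60 µM downward; luminescence read.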
Rab9 prom act: qHTS Assay for Rab9 Promoter Activators | hit rate 2.8% among 320,000 | Huh7 Rab9 promoter-luciferase reporter, luminescence, 24 h | Potency, µM (series often up to 9.22 µM), for the others: top-dose activation, negative = inhibition, most hits filed as activators; further: % of control where 0% means no effect; nearly all actives have a fitted effect of over 60% in size
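Luminescence from Amplite-detected luciferase (10 minutes, ambient) reports Rab9 promoter activation. Before that, stable Rab9-luciferase Huh7 cells (1500/well, reduced-serum OP-MEM I plus 10% FBS) were exposed to compound for 24 hours at 37C.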
NPC1 promoter act: qHTS Assay for NPC1 Promoter Activators | hit rate 2.4% among 320,000 | Huh7 NPC1 promoter luciferase reporter, 24 h | AID 485313, 2010 | Potency, µM (doses to about 9.22 µM), for the others: top-dose activation, usual class: activators; further: % of control where 0% means no effect; nearly all actives have a fitted effect of over 60% in size
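Huh7 reporter cells (NPC1 promoter driving luciferase) are dosed with compound for 24 h at 37 °C, 5% CO2; luciferase detection reagent is then added and luminescence measured after 10 min at ambient temperature.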
KinaseGlo FLuc: Counterscreen for Luciferase (Kinase-Glo TM) Inhibition; Luciferin 4-monooxygenase (Photuris pensylvanica), Q27757; Kinase-Glo luciferase, ATP luminescence, 8 min; Potency, µM (titrated, usually from 38.3 µM), for the others: at the top dose activity change, negative = inhibition, most hits filed as inhibitors; hit rate 0.28% among 200,000; AID 1379, 2008; further: on the % scale 0 is the no-effect control and ±100 the full control effect; nearly all actives have a fitted effect of over 60% in size
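Luminescence was the read-out, taken after 8-minute incubation at ambient temperature. Luciferase turned over luciferin with 10 uM ATP in imidazole pH 7.2 buffer containing KCl, MgCl2, Tween 20 and BSA.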
ELG1 genotoxic: qHTS screen for small molecules that induce genotoxicity in human embryonic kidney (HEK293T) cells expressing luciferase-tagged ELG1. HEK293T ELG1-luciferase reporter, luminescence, 16 h. AID 504466, 2011. hit rate 1.3% among 330,000. Potency, µM (titrated, usually from 46 µM), inactives show at the highest dose activity change, positive = activation, usual class: activators; further: % of control where 0% means no effect; nearly all actives have a fitted effect of over 60% in size
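Step 1: seed 2,000 HEK293T ELG1-luciferase cells per well. Step 2: add compound or DMSO, incubate 16 hr at 37 °C. Step 3: ONE-Glo, 30 min at room temperature, read luminescence.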
Numbers without * were called inactive; ? = inconclusive; . = not tested or not shown; ! = not active in a repeat; [ ] = remark or other dose. The call rests on the fitted dose curve; in most records, active means well fitted curve in the direction sought with a large enough effect; inconclusive means small, poorly fitted or top-dose-only effect, or another doubt; inactive means no such curve, though single readings can be large; an effect the other way counts as inactive or inconclusive. Potency means the concentration at half of the fitted maximal effect.

SMILES	SMN2 splice enh	FLuc counter	Rab9 prom act	NPC1 promoter act	KinaseGlo FLuc	ELG1 genotoxic
CC(C)C[C@@H](CC(=O)N[C@H](CC(=O)N[C@@H]1CCNC[C@H]1C(=O)N[C@H](CC(=O)N[C@@H](CCC(=O)O)CC(=O)O)Cc1c[nH]c2ccccc12)C(C)C)NC(=O)[C@@H]1CCCC[C@H]1N	-7%	.	.	.	0%	.
COc1ccc2nc(NC(=O)c3cc(S(=O)(=O)N4CCOCC4)ccc3C)sc2c1	-49%	11µM*	1%	2%	15%	-4%
COc1cc(/C=C/C(=O)c2ccc(C)cc2)ccc1OCC#N	-112%	17µM*	-4%	-4%	2%	-13%
CCN(CC)c1ccc(C(=O)OCC(=O)Nc2sccc2C#N)cc1	10µM*	12µM*	2.8µM*	3.2µM*	5%	?
COc1ccc(NC(=O)Nc2nnc(SCC(=O)Nc3cccc(C)c3C)s2)cc1	.	0.6µM*	.	.	.	.
O=C(N/N=C/c1c[nH]c2ccccc12)c1ccncc1	6%	?	9%	6%	-6%	9%
COc1ccc(NC(=O)/C=C/c2ccc(OC(F)F)cc2)cn1	.	12µM*	-4%	-45%	.	-10%
CC(=O)Nc1cccc(NC(=O)c2ccc(Br)cc2)c1	17%	24µM*	?	19%	-1%	5%
COc1ccc(CCNC(=O)c2nn(-c3ccc(C)cc3)c(=O)c3c2c2ccccc2n3C)cc1OC	-8%	3%	.	.	.	.
Cc1cc(C)n(-c2nc(-c3cccc(Cl)c3)cs2)n1	18%	11µM*	?	?	-4%	?
COc1ccc(/C=C2\CN(Cc3ccccc3)C/C(=C\c3ccc(OC)cc3)C2=O)cc1	-8%[1.84 µM]	5%	-4%	0%	2%	-13%
CCOc1ccc(N=Cc2c(C)[nH]n(-c3nc4ccccc4[nH]3)c2=O)cc1	12%	8.5µM*	?	25%	8.9µM*	3%
Cc1cccc(/C=N\NC(=O)c2csnn2)c1	17%	8.5µM*	28%	?	?	?
CCOC(=O)C1CCCN(CCC(=O)Nc2cccc(C)c2)C1 (stereo not given)	6%	15µM*!	3.2µM*	3.5µM*	-2%	?
O=C(Nc1ccc2c(c1)OCCO2)c1ccc(NC(=O)C2CCCO2)cc1 (stereo not given)	-5%	12µM*	22%	14%	-2%	5%
CCOC(=O)CCCNC(=O)N1CCc2nc(COc3ccccc3)c3c(c2C1)CO[C@@H](C)C3	-3%[9.22 µM]	.	.	.	0%[7.66 µM]	.
COc1ccc(-c2nc3ccc(NS(C)(=O)=O)cc3o2)cc1	.	2.7µM*	.	.	.	.
CCN1C(=O)/C(=C2\SC(N3CCOCC3)=NC2=O)c2ccccc21	.	11µM*	26%	18%	.	3%
Cc1cccc(C)c1NC(=O)CN1C(=O)C2CC=CCC2C1=O (stereo not given)	.	5%	-3%	-2%	.	3%
CCOC(=O)C1CCN(C(=O)CSCc2nc(-c3ccc(OCC)cc3)oc2C)CC1	-79%	?	-11%	-3%	7%	21µM*
COc1ccc(/C=C(/C#N)C(=O)Nc2ccccc2C)cc1C(=O)O	5%	-7%	-3%	0%	0%	2%
Cc1nn(Cc2ccc(F)cc2)c(C)c1NC(=O)c1cc2ncc(Br)cn2n1	.	-1%	-11%	0%	-1%	-6%
Cc1nc(-c2ccccc2)nc2[nH]ccc(=O)c12	?	12µM*	?	30%	13%	?
Oc1cc(O)c2c(c1)O[C@@H](c1ccc(O)c(O)c1)[C@H](O[C@@]1(c3cc(O)c(O)c(O)c3)Oc3cc(O)cc(O)c3[C@H](O)[C@@H]1O)C2	-7%[9.22 µM]	.	.	.	-4%[7.66 µM]	.
COc1nc(-c2ccccc2)ccc1-c1noc(-c2ccccc2)n1	?	24µM*	2.8µM*	4µM*	-1%	18µM*
SMILES	SMN2 splice enh	FLuc counter	Rab9 prom act	NPC1 promoter act	KinaseGlo FLuc	ELG1 genotoxic
O=c1[nH]c2[nH]c(=S)[nH]c(=S)c2[nH]1	-5%[9.22 µM]	.	.	.	-2%[7.66 µM]	.
N#Cc1c(/N=C/N2CCOCC2)sc2c1CCCCC2	11µM*	5.4µM*	2.5µM*	4µM*	5%	5.8µM*
N#Cc1cnc2sc3ccccc3n2c1=N	17%	24µM*	?	24%	-7%	14µM*
C=CCOc1ccccc1CNc1ccc2c(c1)OCCO2	-29%	0.85µM*	?	?	-15%	?
O=C(CNC(=O)c1cccs1)NCC(=O)OCc1c(F)cccc1Cl	-23%	-9%	6%	-3%	-1%	-1%
Cn1c(SCc2ccccc2)nnc1-c1ccc2c(c1)OCO2	22µM*	?	?	?	-1%	18µM*
CCNC(=O)/C=C/c1ccccc1[N+](=O)[O-]	9%	0%	-2%	-2%	1%	-4%
COC(=O)c1ccc(/C=C2/SC(=S)N(CCCC(=O)Nc3ccccn3)C2=O)cc1	-9%	?	-10%	-11%	-1%	1%
Cc1ccc2c(CNC3CCC(C)CC3)c(C(=O)O)n(Cc3cccc(F)c3)c2c1 (stereo not given)	.	-8%	.	.	.	.
CCOc1ccc(/C=C2\SC(=S)N(C(C(=O)O)c3ccccc3)C2=O)cc1OC (stereo not given)	.	19µM*	-11%	-1%	.	2%
Nc1nc(SCC(=O)NCCO)nc2sc3c(c12)CCCC3	10%	17µM*	-2%	6%	-1%	11%
Cc1cccc(C)c1NC(=O)Cn1c(=O)n(Cc2ccc3c(c2)OCO3)c(=O)c2oc3ccccc3c21	.	-1%	.	.	.	.
FC(F)(F)Oc1ccccc1-c1nnc(-c2cccc(C(F)(F)F)c2)o1	.	-3%	-5%	0%	.	-1%
Cc1ccc(SCn2nnc3ccccc3c2=O)c(C)c1	16µM*	19µM*	2.5µM*	?	1%	?
COc1ccc(OCC(=O)OCC(=O)N2C(C)CCCC2C)cc1 (stereo not given)	.	0%	-4%	0%	.	-1%
COc1cccc(C2=NN(C(=O)c3ccco3)C(c3ccco3)C2)c1 (stereo not given)	.	11µM*	10%	18%	.	10%
O=C(O)c1ccc(N=Cc2c(O)ccc3ccccc23)cc1	.	30µM*	3%	2%	.	1%
COc1cccc(NC(=O)C(Cc2ccccc2)NS(=O)(=O)c2ccc3c(c2)oc(=O)n3C)c1 (stereo not given)	-25%	0%	.	.	.	.
C#CC(C)(CC)NC(=O)Cn1nnc(-c2ccc(OCc3ccccc3Cl)cc2)n1 (stereo not given)	-19%	-18%	.	.	.	.
CCOc1ccc2nc(NC(=O)c3c([N+](=O)[O-])cnn3CC)sc2c1	5%	?	1%	-2%	-8%	-3%
CCOc1ccc2nc(NC(=O)c3cnccn3)sc2c1	.	1.5µM*	0.25µM*	0.79µM*	.	?
COc1ccc(-c2ncc3ccccn23)cc1	?	?	?	5%	-3%	11%
O=C1c2ccccc2-c2ccc(NC(=O)[C@H]3CCCC[C@@H]3C(=O)O)cc21	-2%[9.22 µM]	.	.	.	0%[7.66 µM]	.
